Target: OLFML2A
Assay: pooled miR-30 sensor sort-seq; sequence = guide strand
Details: shRNA
Further: reference of the scale not given here.

Q: Which sensor-assay potency score (higher = more potent) does the source give for TTGTAGGGTAGCTTGTACATGT here?
A: The sensor-assay potency score (higher = more potent) was -0.494.

Q: For TAGTTGGTGACATAGATCCTGT, which sensor-assay potency score (higher = more potent) is on record?
A: Its sensor-assay potency score (higher = more potent) is -0.519.

Q: How did the sensor-assay potency score (higher = more potent) turn out when TTATACTTGACTTTGTTCTAAA was run?
A: Its sensor-assay potency score (higher = more potent) is -0.893.

Q: How did the sensor-assay potency score (higher = more potent) turn out when TTGTAGTCGATCTGGGTGGTGT was run?
A: Its sensor-assay potency score (higher = more potent) is -0.246.

Target: OLIG1
Assay: as above
Details: shRNA

Q: Which sensor-assay potency score (higher = more potent) does the source give for TACAGCTCTCCAAACAGCTGGT here?
A: Its sensor-assay potency score (higher = more potent) is -0.013.

Q: How did the sensor-assay potency score (higher = more potent) turn out when TTAACGTCTGTAACAAATCGAA was run?
A: The sensor-assay potency score (higher = more potent) was -0.686.

Q: For TAGTAAATCGGGAACACTGGAT, which sensor-assay potency score (higher = more potent) is on record?
A: Its sensor-assay potency score (higher = more potent) is -0.186.

Q: How did the sensor-assay potency score (higher = more potent) turn out when TAACGTCTGTAACAAATCGAAA was run?
A: Its sensor-assay potency score (higher = more potent) is -1.41.

Q: With TATGTAGCTCTTCAACTGCAAG as the sequence, how does the sensor-assay potency score (higher = more potent) read?
A: Its sensor-assay potency score (higher = more potent) is -1.7.

Q: TACCTATTTTAGTAAATCGGGA was tested. Which sensor-assay potency score (higher = more potent) did it give?
A: The sensor-assay potency score (higher = more potent) was -0.985.

Q: How did the sensor-assay potency score (higher = more potent) turn out when TTGCTTTCTAAGAAACCCCCAG was run?
A: The sensor-assay potency score (higher = more potent) was -0.585.

Q: How did the sensor-assay potency score (higher = more potent) turn out when TTTAAGAGCGAAAACTCTCTGC was run?
A: Its sensor-assay potency score (higher = more potent) is -0.0663.

Q: For TTGTTGATTCTGTACACCGTCA, which sensor-assay potency score (higher = more potent) is on record?
A: Its sensor-assay potency score (higher = more potent) is -0.445.

Q: With TTACCTATTTTAGTAAATCGGG as the sequence, how does the sensor-assay potency score (higher = more potent) read?
A: Its sensor-assay potency score (higher = more potent) is -0.775.

Q: With TCGGCTACTACCAACAACCAAA as the sequence, how does the sensor-assay potency score (higher = more potent) read?
A: The sensor-assay potency score (higher = more potent) was -1.38.

Q: With TTGGTTTTCGTTTTTAAGCAAG as the sequence, how does the sensor-assay potency score (higher = more potent) read?
A: Its sensor-assay potency score (higher = more potent) is -1.05.

Target: OMD
Assay: as above
Details: shRNA

Q: For TTAGTTGTATTGTTTGACCATT, which sensor-assay potency score (higher = more potent) is on record?
A: The sensor-assay potency score (higher = more potent) was -0.906.

Q: With TTGTAGTAGATTTGGAAGCTTA as the sequence, how does the sensor-assay potency score (higher = more potent) read?
A: The sensor-assay potency score (higher = more potent) was -0.257.

Q: Which sensor-assay potency score (higher = more potent) does the source give for TTTGTTGTGTCCAACACTGAGT here?
A: The sensor-assay potency score (higher = more potent) was -0.557.

Q: TTGTGTGACATTCTTAGAGTAT was tested. Which sensor-assay potency score (higher = more potent) did it give?
A: Its sensor-assay potency score (higher = more potent) is -0.365.

Q: For TATTTCATTATTTTGTAGGTAT, which sensor-assay potency score (higher = more potent) is on record?
A: Its sensor-assay potency score (higher = more potent) is 0.614.

Q: With TTCATTGTAACCAAGAAGGAGT as the sequence, how does the sensor-assay potency score (higher = more potent) read?
A: The sensor-assay potency score (higher = more potent) was -0.273.

Q: With TTTGAGTAAGTTCTAATCCTAT as the sequence, how does the sensor-assay potency score (higher = more potent) read?
A: The sensor-assay potency score (higher = more potent) was -0.412.

Q: TTGGTCATAGTCTTCATCCCAC was tested. Which sensor-assay potency score (higher = more potent) did it give?
A: The sensor-assay potency score (higher = more potent) was -0.0587.

Q: With TATAGGTTTTGTGAAGTCGTAA as the sequence, how does the sensor-assay potency score (higher = more potent) read?
A: The sensor-assay potency score (higher = more potent) was -0.621.

Q: TAGTGCTTCGTTGTTCACCATA was tested. Which sensor-assay potency score (higher = more potent) did it give?
A: Its sensor-assay potency score (higher = more potent) is -1.2.

Q: How did the sensor-assay potency score (higher = more potent) turn out when TTTGTCGAAGTATTTTTCGGGT was run?
A: Its sensor-assay potency score (higher = more potent) is -0.262.

Q: With TTAAATTCAATTCTGATCTTAT as the sequence, how does the sensor-assay potency score (higher = more potent) read?
A: Its sensor-assay potency score (higher = more potent) is -0.256.

Target: OPRK1
Assay: as above
Details: shRNA

Q: Which sensor-assay potency score (higher = more potent) does the source give for TTTCGGACTCTGCTAGTGCTCT here?
A: Its sensor-assay potency score (higher = more potent) is -0.953.

Q: How did the sensor-assay potency score (higher = more potent) turn out when TTGCTGTCTTCATCTTTGTGTA was run?
A: Its sensor-assay potency score (higher = more potent) is -0.644.

Q: TTGTAGTAACTAAAGCATCTGC was tested. Which sensor-assay potency score (higher = more potent) did it give?
A: Its sensor-assay potency score (higher = more potent) is -0.405.

Q: How did the sensor-assay potency score (higher = more potent) turn out when TAGCTGGAGAGAGCAGCTGTGC was run?
A: Its sensor-assay potency score (higher = more potent) is -1.45.

Q: Which sensor-assay potency score (higher = more potent) does the source give for TATCTTGCACAGCACATCCCCA here?
A: Its sensor-assay potency score (higher = more potent) is -0.82.

Q: ATCACGAACATGACCAGCGAGT was tested. Which sensor-assay potency score (higher = more potent) did it give?
A: The sensor-assay potency score (higher = more potent) was -1.24.

Q: Which sensor-assay potency score (higher = more potent) does the source give for AATAGCTGGAGAGAGCAGCTGT here?
A: The sensor-assay potency score (higher = more potent) was 0.381.

Q: TTCATGAAGAGGTCCCACCAGG was tested. Which sensor-assay potency score (higher = more potent) did it give?
A: Its sensor-assay potency score (higher = more potent) is -0.714.

Q: For TTACTATCTTGCACAGCACATC, which sensor-assay potency score (higher = more potent) is on record?
A: Its sensor-assay potency score (higher = more potent) is -1.6.

Q: For TATCGGATGATCACGAACATGA, which sensor-assay potency score (higher = more potent) is on record?
A: Its sensor-assay potency score (higher = more potent) is -0.746.

Q: For ATGACATCGACGTCTTCCCTGA, which sensor-assay potency score (higher = more potent) is on record?
A: The sensor-assay potency score (higher = more potent) was -0.669.

Q: TTGGTTGCTGTCTTCATCTTTG was tested. Which sensor-assay potency score (higher = more potent) did it give?
A: The sensor-assay potency score (higher = more potent) was -0.766.

From the OligoGym collection
